Assay outcomes from PubChem.
The sample as a whole holds a higher share of hits than the screen did.
TTR transcr act: TTR transcription activation, primary screen | SH-SY5Y TTR promoter Gaussia luciferase, luminescence; 100% = recombinant luciferase protein wells | AID 1117267 | activation, % at 16.7 µM | 92,000 tested, 1.3% active;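 active = activation above the mean of all tested compounds plus 3 SD, cut at about 9.5% in these data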;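 also: cells exposed to compounds for one day before reading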
TTR inh HuH7: counter-screen for TTR activators: TTR transcription inhibitors in HuH7 cells. HuH7 TTR promoter-Gaussia luciferase reporter, luminescence. shares compounds with TTR transcr act. AID 1117279. inhibition, % at 16.7 µM. 1,100 tested, 4% active;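 active = average inhibition above the solvent-only control wells' mean plus 3 SD, cut at about 15% in these data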;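 also: inhibitors lower well luminescence so higher value means more inhibition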
TTR act confirm: human TTR transcription activation, confirmation. shares compounds with TTR transcr act. SHSY5Y TTR promoter Gaussia luciferase, luminescence; 100% = purified Lucia enzyme wells, no cells. activation, % at 16.7 µM. 1,100 tested, under 10 active. AID 1117280;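 active = mean activation above a set limit taken from the earlier primary screen, cut at about 11% in these data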
Hits are given with their value; . = inactive.

SMILES	TTR transcr act	others
CN1/C(=C/C2CC(=O)N(c3cccc4ccccc34)C2=O)C(C)(C)c2ccccc21 (centres undefined)	.
Cc1ccc(CNC(=O)Cc2ccc(-c3ccccc3)cc2)cc1	13	TTR inh HuH7=53;TTR act confirm=.
COc1ccc(/C=N/NC(=O)COc2cccc3cccnc23)cc1OC	.
COc1cc(NC(=O)C(OC(=O)CNC(=O)c2ccccc2)c2ccccc2)cc(C(F)(F)F)c1 (centres undefined)	.
COc1cc(OC)c(C(=O)OCC(=O)Nc2ccc(S(=O)(=O)N3CCOCC3)cc2)cc1OC	.
N#Cc1ccc(C(=O)OCC(=O)Nc2cccnc2Cl)cc1	16	TTR inh HuH7=.;TTR act confirm=.
CCOC(=O)Cn1c(=O)oc2cc(S(=O)(=O)N3CCc4ccccc43)ccc21	14	TTR inh HuH7=.;TTR act confirm=.
O=C(NCC(c1ccccc1)c1ccccc1)[C@H](Cc1c[nH]c2ccccc12)NC1(C(=O)NC2CCCCC2)CCCC1	.
CCSc1ncccc1C(=O)N[C@@H](CCSC)C(=O)OC	.
Cc1c(Cl)cccc1NC(=S)NC(=O)c1ccccc1	.
Cc1cccc(C)c1NC(=O)C(c1ccc(-c2ccccc2)cc1)n1c(=O)c(-c2cc3ccccc3[nH]2)nc2ccccc21 (centres undefined)	.
Cc1ccc2nc(SCC(=O)N3CCCC3)[nH]c2c1	.
CCCCCN1C/C=C\C(c2ccc(OC)cc2)N(Cc2ccc(F)cc2)C(=O)C1 (centres undefined)	.
CCCCc1ccc2nc(NC(=O)c3ccc(Br)o3)sc2c1	.
CCCNC(=O)N[C@H]1C=C[C@H](CC(=O)OC)O[C@@H]1CO	.
Cc1ccc(-n2c(CSc3nc(C)cc(C)n3)n[nH]c2=S)cc1	26	TTR inh HuH7=.;TTR act confirm=.
CC(=O)c1ccccc1C(=O)N1CCCC(CCC(=O)N2CCN(c3ccccn3)CC2)C1 (centres undefined)	.
COc1cc(/C=C/C(=O)OCC(=O)NCCC2=CCCCC2)cc(OC)c1OC	10	TTR inh HuH7=.;TTR act confirm=.
CCCCC(=O)Nc1ccnc(-c2cccnc2)n1	.
CC(=O)NCC(=O)N(Cc1ccco1)C1(C(=O)NC2CCCCC2)CCCCC1	.
CC(/C=N/NC(=O)Cn1nccc1C)=C\c1ccc(C(C)C)cc1	.
O=C(c1cccc(Cl)c1)N1CCN(c2ccnc3cc(Cl)ccc23)CC1	.
COC(=O)[C@]12C[C@H](CC(=O)NCCCN3CCCC3=O)C(=O)N(CCc3ccc(OC)c(OC)c3)C1=C[C@H](C(C)C)O[C@@H]2C1CC1	.
O=C(Nc1ccccc1)N(CCCN1CCOCC1)Cc1cc2cc3c(cc2[nH]c1=O)OCCO3	.
Clc1ccc(C2Nc3cccc4cccc(c34)N2)cc1Cl	9.8	TTR inh HuH7=.;TTR act confirm=.
SMILES	TTR transcr act	others
CCC1(C)Cc2ccccc2C(=O)N1 (centres undefined)	.
C/C(=N\NC(=O)c1ccc(N(C)C)cc1)c1cccnc1	.
CC(C(=O)Nc1ccc(C#N)cc1)N(C)Cc1cccs1 (centres undefined)	.
O=S1(=O)c2ccc(N3CC[C@@H](O)C3)cc2O[C@H]2CCN1C2	.
O=C(NNC(=O)c1cccc(Br)c1)Nc1ccc(Cl)cc1	.
CC(C)[C@H](NC(=O)OCc1ccccc1)C(=O)NCc1ccccc1	.
Cc1cc(C(=O)Nc2c(F)c(F)c(F)c(F)c2F)n(-c2ccccc2)n1	.
c1ccc(-c2nc(N3CCOCC3)c3ccccc3n2)nc1	.
COc1ccc(N(CC(=O)N/N=C/c2ccc(OC3CSC3)cc2)S(=O)(=O)c2ccccc2)cc1	.
Cc1ccccc1-c1nc(-c2cccnc2)no1	.
Cc1cc(C)n(C(=O)Cn2nc(C)c(Cl)c2C)n1	.
COc1ccc([C@H]2CC(=O)C=C(c3c(C)cc(C)cc3C)C2)cc1	.
C#CCNC(=O)C[C@H]1C[C@@]2(C(=O)OC)C(=C[C@H](COCc3ccccc3)O[C@@H]2C)N(Cc2ccccc2)C1=O	.
Cc1ccc(C(=O)O)cc1-c1ccc(/C=C2/NC(=O)N(c3ccccc3)C2=O)o1	.
Cc1nn2c(-c3ccccc3)c(-c3ccccc3)nc2[nH]c1=O	.
C/C(=N\NC(=O)CSc1nc(C)cc(C)n1)c1cccs1	.
Cc1ccc(SCCN2CCC(O)CCC2=O)cc1 (centres undefined)	23	TTR inh HuH7=.;TTR act confirm=.
S=c1[nH]nc(-c2cc(-c3ccccc3)n[nH]2)n1/N=C/c1cccs1	.
Cn1c(=O)c2c(nc(CN3CCN(C(=O)c4ccco4)CC3)n2CCCO)n(C)c1=O	.
CCOC(=O)c1c(C)[nH]c(C)c1C(=O)COC(=O)c1c(OC)cccc1OC	.
C[C@H]1CCCN1c1ccc2c(c1)O[C@H]1CCN(C1)S2(=O)=O	.
C=CCn1c(SCC(N)=O)nnc1-c1cnccn1	.
CC(C(=O)Nc1ccc(S(=O)(=O)N2CCCC2)cc1)N(C)CC(=O)Nc1cccc(F)c1 (centres undefined)	.
CC[C@@]1(c2ccc(C)cc2)C(=O)N(C(=O)OC(C)C)N1C(=O)OC(C)C	.
Cc1ccc(C)c(SCC(=O)NNC(=O)c2csc(N3CCOCC3)n2)c1	30.9	TTR inh HuH7=.;TTR act confirm=.
SMILES	TTR transcr act	others
COC(=O)C1=C(C)NC(=O)C1(NC(=O)c1ccncc1)C(F)(F)F (centres undefined)	.
COc1ccccc1CC(NC(C)=O)C(=O)NC1CCN(C(=O)c2ccc([N+](=O)[O-])cc2)CC1 (centres undefined)	13	TTR inh HuH7=.;TTR act confirm=.
COC(=O)c1ccc(Cn2nc(C)cc2C)cc1	.
O=C(NC(=O)N1CCCC1)c1csnn1	.
CCN(CCC(=O)Nc1cc(OC)ccc1OC)Cc1ccccc1	.
CCSc1nnc([C@@H]2CCCN2C(=O)OC(C)(C)C)o1	.
Cc1ccc(Nc2n[nH]c(=S)s2)cc1F	.
CC(C)(C)c1ccc(C(=O)NNC(=O)CCC(=O)Nc2ccccc2)cc1	.
COC(=O)c1cc(OC)nc(OC)c1	16	TTR inh HuH7=.;TTR act confirm=.
COc1cc(C(=O)NCCCn2ccnc2)cc(OC)c1OC	.
CC(C)n1c(O)c(N=NC(=O)CNC(=O)CCc2ccccc2)c2ccccc21	.
N/C(=N\OC(=O)c1ccc(OCC(F)(F)F)nc1)c1ccc(Cl)cc1	.
CC1CN(C(=O)c2ccc(COc3ccccc3Br)o2)CC(C)O1 (centres undefined)	69	TTR inh HuH7=.;TTR act confirm=.
COc1ccc(NC(=O)c2c(C)nn(-c3ccccc3)c2Cl)cc1	.
CC1CN(C(=O)CCNC(=O)c2ccccc2Cl)CC(C)O1 (centres undefined)	.
C#CCNC(=O)C1=C[C@@H](C2CC2)C[C@@H](OCCCCO)O1	.
O=C(Nc1nc2c(Br)cccc2s1)c1ccc2c(c1)OCCO2	.
CCOC(=O)C1(Cc2ccc(OC)cc2)CCN(C(=O)c2cncs2)CC1	9.7	TTR inh HuH7=.;TTR act confirm=.
CCCN1CCC(=O)N([C@H](CSc2ccc(OC)cc2)CC(C)C)CC1	.
O=C(NCc1ccccc1)C1CCN(c2nc(-c3ccc(Br)cc3)cs2)CC1	.
CC(C)CNC(=O)OCc1cn(Cc2ccccc2C(F)(F)F)nn1	.
Cc1ccnc2nc(C(=O)Nc3ccc(N4CCOCC4)cc3)nn12	.
CC(C)(C)S(=O)N1Cc2cc(C(=O)NCC(F)(F)F)nc(-c3cccc(-c4cccc(F)c4)c3)c2[C@@H]1CCO (some centres undefined)	.
CCOC(=O)C1C(=O)CC(C)(O)C(C(=O)OCC)C1c1cccc(OC)c1 (centres undefined)	.
N#Cc1ccc(Oc2ccc(/C=N/O)cn2)cc1	81	TTR inh HuH7=.;TTR act confirm=.
COC(=O)[C@]12C[C@H](CC(=O)N3CCSCC3)C(=O)N(Cc3ccc(Cl)cc3Cl)C1=C[C@H](C1CCCC1)O[C@@H]2C	.
